Laboratory results published in PubChem BioAssay (NCI).
About 79,000 compounds went through this panel and 15% of them were active in at least one assay; those are over-represented in the sample as a whole. Active and inactive are the calls of the source. Rule as the data show it: active = growth inhibition above about 70%; inactive = the rest.

Experiment: NCI Yeast Anticancer Drug Screen. Data for the wt1 strain (AID 149);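 also: 0% = growth of vehicle-treated wt1 cultures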
Details: S. cerevisiae wt1 strain (SPY 50644) growth inhibition, stronger effect = higher value
Procedure: Growth inhibition of yeast strains with defined genetic alterations is measured as a screen for potential anti-cancer activity. Selected strains with alterations in DNA damage repair or cell cycle control were exposed to compounds and growth inhibition was measured relative to vehicle treated controls. The strain used in this assay is wt1

Measured: growth inhibition

Cc1ccc2nc3sc(=O)sc3nc2c1
inactive: at 1.2 µM -2% | at 3.7 µM 22%
active: at 11.0 µM 88% | at 33.0 µM 98% | at 100.0 µM 97%

CCC1(O)C(=O)OCc2c1cc1n(c2=O)Cc2cc3cc(Cl)ccc3nc2-1 (stereo not given)
inactive: at 1.2 µM 3% | at 3.7 µM 0% | at 11.0 µM 16% | at 33.0 µM 43% | at 100.0 µM 65%

O=S(=O)(O)/C(=C\c1ccccc1)c1ccccc1 (tested in a mixture with another compound)
inactive: at 1.2 µM 1% | at 3.7 µM 0% | at 11.0 µM 1% | at 33.0 µM 0% | at 100.0 µM -1%

O=C1C=C(CN(CCCl)CCCl)C(=O)C=C1CN(CCCl)CCCl
inactive: at 1.2 µM -3% | at 3.7 µM 0% | at 11.0 µM 1% | at 33.0 µM 3% | at 100.0 µM 4%

COc1ccc(/C=C(/C)[N+](=O)[O-])cc1
active: at 33.0 µM 72% | at 100.0 µM 99%
inactive: at 1.2 µM -28% | at 3.7 µM -21% | at 11.0 µM -18%

COC1CC(CC2CCC(C)C(C(C)C(=O)O)O2)OC2(OC(C)(C3CCC(C)(C4OC(C5OC(O)(CO)C(C)CC5C)CC4C)O3)CC2C)C1C (stereo not given)
active: at 33.0 µM 93% | at 100.0 µM 98%
inactive: at 1.2 µM -2% | at 3.7 µM -9% | at 11.0 µM 5%

Nc1ccccc1C(=O)OCCc1ccccc1
inactive: at 1.2 µM -25% | at 3.7 µM -6% | at 11.0 µM -23% | at 33.0 µM -26%
active: at 100.0 µM 92%

O=c1oc2ccccc2c(O)c1C(c1ccc2c(c1)Cc1ccccc1-2)c1c(O)c2ccccc2oc1=O
active: at 100.0 µM 97%
inactive: at 1.2 µM -16% | at 3.7 µM -5% | at 11.0 µM 5% | at 33.0 µM 53%
